Results as given in PubChem BioAssay AID1159580 (chemical genetic matrix, 2015).
The whole screen tested about 5,500 compounds, of which about 2,000 (36%) were called active. About 18% were inconclusive and are not listed. No stated cut-off is given here; in the data, active means normalized growth mostly below about 0.91 (no sharp cut-off); inconclusive means no clear call, values can overlap the other calls; inactive means mostly above about 0.92. Some of the results follow.

Experiment: chemical genetic growth profiling, strain panel (AID 1159580);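 further: tested at 20 µM; growth read once vehicle control cultures reached saturation at 30 °C; 1 = growth at the plate median or of vehicle wells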
Conditions: growth OD

Measured: normalized growth

C[C@H]1[C@H](C)CC[C@]2(C(=O)O)CC[C@]3(C)C(=CCC4[C@@]5(C)C[C@@H](O)[C@H](O)[C@@](C)(CO)C5[C@H](O)C[C@]43C)[C@H]12 (stereo partly drawn)
inactive: S. cerevisiae deletion strains, locus YJR066W, strain TOR1, stronger effect = lower value 0.909 | S. cerevisiae deletion strains, locus YKL160W, strain elf1, stronger effect = lower value 0.958 | S. cerevisiae deletion strains, locus YKR026C, strain gcn3, stronger effect = lower value 0.962 | S. cerevisiae deletion strains, locus YKR091W, strain srl3, stronger effect = lower value 0.965 | S. cerevisiae deletion strains, locus YLL001W, strain dnm1, stronger effect = lower value 0.964 | S. cerevisiae deletion strains, locus YLL026W, stronger effect = lower value 0.97 | S. cerevisiae deletion strains, locus YLL041C, strain sdh2, stronger effect = lower value 0.966 | S. cerevisiae deletion strains, locus YLR027C, strain aat2, stronger effect = lower value 0.96 | S. cerevisiae deletion strains, locus YLR039C, strain RIC1, stronger effect = lower value 0.799 | S. cerevisiae deletion strains, locus YLR058C, strain SHM2, stronger effect = lower value 0.993 | S. cerevisiae deletion strains, locus YLR102C, strain apc9, stronger effect = lower value 0.976 | S. cerevisiae deletion strains, locus YLR221C, strain rsa3, stronger effect = lower value 0.922 | S. cerevisiae deletion strains, locus YLR258W, strain gsy2, stronger effect = lower value 0.968 | S. cerevisiae deletion strains, locus YLR262C, strain YPT6 (second series), stronger effect = lower value 0.919 | S. cerevisiae deletion strains, locus YLR262C, strain YPT6, stronger effect = lower value 0.872 | S. cerevisiae deletion strains, locus YLR268W, strain sec22, stronger effect = lower value 0.932 | S. cerevisiae deletion strains, locus YLR320W, strain mms22, stronger effect = lower value 0.928 | S. cerevisiae deletion strains, locus YLR330W, strain CHS5, stronger effect = lower value 0.958 | S. cerevisiae deletion strains, locus YLR342W, strain FKS1 (second series), stronger effect = lower value 0.915 | S. cerevisiae deletion strains, locus YLR342W, strain FKS1, stronger effect = lower value 0.982 | S. cerevisiae deletion strains, locus YLR357W, strain rsc2, stronger effect = lower value 0.921 | S. cerevisiae deletion strains, locus YLR370C, strain arc18, stronger effect = lower value 0.967 | S. cerevisiae deletion strains, locus YLR371W, strain rom2, stronger effect = lower value 0.921 | S. cerevisiae deletion strains, locus YLR384C, strain iki3, stronger effect = lower value 0.964 | S. cerevisiae deletion strains, locus YLR418C, strain cdc73, stronger effect = lower value 0.901 | S. cerevisiae deletion strains, locus YML016C, strain PPZ1, stronger effect = lower value 0.99 | S. cerevisiae deletion strains, locus YML032C, strain rad52, stronger effect = lower value 0.959 | S. cerevisiae deletion strains, locus YML120C, strain ndi1, stronger effect = lower value 0.951 | S. cerevisiae deletion strains, locus YML124C, strain tub3, stronger effect = lower value 0.963 | S. cerevisiae deletion strains, locus YMR058W, strain fet3, stronger effect = lower value 0.972 | S. cerevisiae deletion strains, locus YMR078C, strain ctf18, stronger effect = lower value 0.979 | S. cerevisiae deletion strains, locus YMR125W, strain sto1, stronger effect = lower value 0.966 | S. cerevisiae deletion strains, locus YMR129W, stronger effect = lower value 0.962 | S. cerevisiae deletion strains, locus YMR205C, strain PFK2, stronger effect = lower value 0.909 | S. cerevisiae deletion strains, locus YMR223W, strain ubp8, stronger effect = lower value 0.905 | S. cerevisiae deletion strains, locus YMR231W, strain pep5, stronger effect = lower value 0.978 | S. cerevisiae deletion strains, locus YMR307W, strain GAS1, stronger effect = lower value 0.6 | S. cerevisiae deletion strains, locus YNL067W, strain RPL9B, stronger effect = lower value 0.942 | S. cerevisiae deletion strains, locus YNL071W, strain lat1, stronger effect = lower value 0.973 | S. cerevisiae deletion strains, locus YNL183C, strain NPR1, stronger effect = lower value 0.905 | S. cerevisiae deletion strains, locus YNL209W, strain ssb2, stronger effect = lower value 0.961 | S. cerevisiae deletion strains, locus YNL233W, strain BNI4, stronger effect = lower value 0.927 | S. cerevisiae deletion strains, locus YNL248C, strain rpa49, stronger effect = lower value 0.964 | S. cerevisiae deletion strains, locus YNL250W, strain rad50, stronger effect = lower value 0.98 | S. cerevisiae deletion strains, locus YNL307C, strain MCK1, stronger effect = lower value 0.994 | S. cerevisiae deletion strains, locus YNL322C, strain KRE1 (second series), stronger effect = lower value 0.98 | S. cerevisiae deletion strains, locus YNL322C, strain KRE1, stronger effect = lower value 0.984 | S. cerevisiae deletion strains, locus YNR049C, strain mso1, stronger effect = lower value 0.987 | S. cerevisiae deletion strains, locus YOL006C, strain TOP1, stronger effect = lower value 0.915 | S. cerevisiae deletion strains, locus YOL012C, strain htz1 0.605 | S. cerevisiae deletion strains, locus YOL147C, strain pex11, stronger effect = lower value 0.985 | S. cerevisiae deletion strains, locus YOR001W, strain rrp6, stronger effect = lower value 0.907 | S. cerevisiae deletion strains, locus YOR061W, strain CKA2, stronger effect = lower value 0.994 | S. cerevisiae deletion strains, locus YOR069W, strain VPS5, stronger effect = lower value 0.998 | S. cerevisiae deletion strains, locus YOR070C, strain gyp1, stronger effect = lower value 0.966 | S. cerevisiae deletion strains, locus YOR080W, strain dia2, stronger effect = lower value 0.967 | S. cerevisiae deletion strains, locus YOR083W, strain WHI5, stronger effect = lower value 0.954 | S. cerevisiae deletion strains, locus YOR106W, strain vam3, stronger effect = lower value 0.972 | S. cerevisiae deletion strains, locus YOR136W, strain idh2, stronger effect = lower value 0.931 | S. cerevisiae deletion strains, locus YOR144C, strain elg1, stronger effect = lower value 0.958 | S. cerevisiae deletion strains, locus YOR184W, strain ser1, stronger effect = lower value 0.946 | S. cerevisiae deletion strains, locus YOR231W, strain MKK1, stronger effect = lower value 0.982 | S. cerevisiae deletion strains, locus YOR265W, strain rbl2, stronger effect = lower value 0.98 | S. cerevisiae deletion strains, locus YOR270C, strain vph1, stronger effect = lower value 0.851 | S. cerevisiae deletion strains, locus YOR290C, strain snf2, stronger effect = lower value 0.971 | S. cerevisiae deletion strains, locus YOR316C, strain cot1, stronger effect = lower value 0.962 | S. cerevisiae deletion strains, locus YPL051W, strain arl3, stronger effect = lower value 0.959 | S. cerevisiae deletion strains, locus YPL055C, strain LGE1, stronger effect = lower value 0.938 | S. cerevisiae deletion strains, locus YPL078C, strain atp4, stronger effect = lower value 0.984 | S. cerevisiae deletion strains, locus YPL106C, strain sse1, stronger effect = lower value 0.895 | S. cerevisiae deletion strains, locus YPL240C, strain hsp82, stronger effect = lower value 0.953 | S. cerevisiae deletion strains, locus YPL241C, strain CIN2, stronger effect = lower value 1 | S. cerevisiae deletion strains, locus YPL256C, strain CLN2, stronger effect = lower value 0.958 | S. cerevisiae deletion strains, locus YPR119W, strain clb2, stronger effect = lower value 0.978 | S. cerevisiae deletion strains, locus YPR141C, strain kar3, stronger effect = lower value 0.974 | S. cerevisiae deletion strains, locus YPR163C, strain tif3, stronger effect = lower value 0.969 | S. cerevisiae deletion strains, locus YPR167C, strain met16, stronger effect = lower value 0.974 | S. cerevisiae deletion strains, strain wtn01, stronger effect = lower value 0.94 | S. cerevisiae strains, strain wild type, stronger effect = lower value 0.961
active: S. cerevisiae deletion strains, locus YKL009W, strain mrt4, stronger effect = lower value 1.55 [resistant] | S. cerevisiae deletion strains, locus YKL068W, stronger effect = lower value 1.23 [resistant] | S. cerevisiae deletion strains, locus YKL085W, strain MDH1 (second series), stronger effect = lower value 1.3 [resistant] | S. cerevisiae deletion strains, locus YKL085W, strain MDH1, stronger effect = lower value 1.3 [resistant] | S. cerevisiae deletion strains, locus YKR001C, strain vps1, stronger effect = lower value 0.855 | S. cerevisiae deletion strains, locus YLR113W, strain HOG1, stronger effect = lower value 0.673 | S. cerevisiae deletion strains, locus YNL271C, strain bni1, stronger effect = lower value 0.907 | S. cerevisiae deletion strains, locus YNL298W, strain CLA4, stronger effect = lower value 0.869 | S. cerevisiae deletion strains, locus YNR052C, strain pop2, stronger effect = lower value 0.914
